The supplement of paper PMC10849652
Targets with a hit are over-represented here; the source holds about 7,900 in all. About 0.6% of all pairs of compound and target were hits.

Key:
Test in all cases: log2 fold change, soluble protein after heating vs DMSO (PISA); higher = thermal stabilisation; K562 cells, 10 uM, 30 min; active = over 0.2 and 3.5 SD of the protein, either way, in both replicates (recomputed)
[1] = compound: CC[C@@H]1C(=O)N(C)c2cnc(Nc3ccc(C(=O)NC4CCN(C)CC4)cc3OC)nc2N1C1CCCC1
In short: (§1)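 Quantification of soluble protein used TMTpro 16plex LC-MS/MS, with channel sums equalised. Samples were the supernatant after 21,000xg for 90 min of pooled aliquots from K562 cells (2×10^6 cells/mL) treated with 10 μM compound for 30 min, heated for 3 min over 48°C-58°C, and extracted in PBS with 0.5% NP-40 at 4°C. Values, from duplicates, describe thermal stability against control samples on a log2 fold-change scale.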

[2] = compound: CC[C@H](C)[C@@H](C(=O)N[C@@H]([C@@H](C)O)C(=O)N[C@@H](CC(C)C)C(=O)[C@]1(CO1)C)NC(=O)[C@H]([C@@H](C)CC)N(C)C(=O)C [epoxomicin]
In short: as §1

[3] = compound: CN(C)CC(=O)Nc1ccc2[nH]c(=O)c3ccccc3c2c1
In short: as §1

[4] = compound: CN1C2=C(C3=C1C(=O)N(N=C3)CC4=CC(=CC=C4)N)SC(=C2)S(=O)C
In short: as §1

[5] = compound: CN1CCN(CCOc2cc(OC3CCOCC3)c3c(Nc4c(Cl)ccc5c4OCO5)ncnc3c2)CC1 [saracatinib]
In short: as §1

[6] = compound: CN1CCN(c2nc(C3=C(c4c[nH]c5ccccc45)C(=O)NC3=O)c3ccccc3n2)CC1 [sotrastaurin]
In short: as §1

[7] = compound: CN1CCc2c(c3ccccc3n2Cc2ccc(C(=O)NO)cc2)C1 [Tubastatin A]
In short: as §1

[8] = compound: CNC(=O)c1ccc(Nc2ncc(C(F)(F)F)c(NCc3nccnc3N(C)S(C)(=O)=O)n2)cc1 [defactinib]
In short: as §1

[9] = compound: CNCc1ccc(-c2[nH]c3cc(F)cc4c3c2CCNC4=O)cc1 [rucaparib]
In short: as §1

[10] = compound: CNc1nc(-c2ccc3c(N)n[nH]c3c2)cc(N2C[C@@H](C(=O)NC3CCCCC3)CC[C@H]2C)n1
In short: as §1

[11] = compound: COC(=O)N[C@@H](C)CNc1nccc(-c2cn(C(C)C)nc2-c2cc(Cl)cc(NS(C)(=O)=O)c2F)n1 [encorafenib]
In short: as §1

[12] = compound: COC(=O)[C@H](CCSC)NC(=O)C1=C(C=C(C=C1)NC[C@H](CS)N)C2=CC=CC=C2
In short: as §1

[13] = compound: CC[C@H](C)N1C=C(C2=C(C=C(C=C21)C3=CN=C(C=C3)N4CCNCC4)C(=O)NCC5=C(C=C(NC5=O)C)C)C
In short: as §1

[14] = compound: CCn1c(C(=O)N(C2CC2)C2CC2)cc2c3c(ncn3C)c(Nc3cc(C)n(C)n3)nc21
In short: as §1

[15] = compound: CCn1cc(-c2ccnc3[nH]c(-c4cccc(CN(C)C)c4)cc23)c(-c2ccc(NC(=O)N(C)C)cc2)n1
In short: as §1

[16] = compound: CN(CCOC1=CC=C(C=C1)C[C@H]2C(=O)NC(=O)S2)C3=CC=CC=N3 (racemic) [rosiglitazone]
In short: as §1

[17] = compound: CN1CCC(CNc2ccc3ncc(-c4cccc(OC(F)(F)F)c4)n3n2)CC1
In short: as §1

[18] = compound: CN1CC[C@H](c2c(O)cc(O)c3c(=O)cc(-c4ccccc4Cl)oc23)[C@H](O)C1 [alvocidib]
In short: as §1

[19] = compound: CNC(=O)C1=CC=CC=C1NC2=NC(=NC=C2Cl)NC3=C(C=C(C=C3)N4CCOCC4)OC
In short: as §1

[20] = compound: CC[C@@H]1C(=O)N(C)c2cnc(Nc3ccc(C(=O)N[C@H]4CC[C@H](N5CCN(CC6CC6)CC5)CC4)cc3OC)nc2N1C(C)C [volasertib]
In short: as §1

Measured: log2 fold change

MSANTD2 (UniProt Q6P1R3)
Chain of UniProt Q6P1R3 (Q6P1R3 whole entry, looked up): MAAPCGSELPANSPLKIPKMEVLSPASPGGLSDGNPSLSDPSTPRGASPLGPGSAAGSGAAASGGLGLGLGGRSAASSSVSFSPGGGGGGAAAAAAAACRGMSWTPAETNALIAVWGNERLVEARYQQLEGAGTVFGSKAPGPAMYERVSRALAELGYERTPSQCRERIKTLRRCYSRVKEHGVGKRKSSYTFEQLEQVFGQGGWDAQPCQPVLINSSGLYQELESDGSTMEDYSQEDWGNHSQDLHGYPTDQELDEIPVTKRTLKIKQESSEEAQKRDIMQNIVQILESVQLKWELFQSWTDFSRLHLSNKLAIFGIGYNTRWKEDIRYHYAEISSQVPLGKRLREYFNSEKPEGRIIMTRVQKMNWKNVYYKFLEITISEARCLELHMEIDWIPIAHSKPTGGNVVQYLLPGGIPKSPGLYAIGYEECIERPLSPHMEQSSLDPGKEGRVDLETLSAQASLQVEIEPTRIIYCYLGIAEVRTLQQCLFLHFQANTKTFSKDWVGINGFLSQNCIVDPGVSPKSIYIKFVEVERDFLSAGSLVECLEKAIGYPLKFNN
inactive: [1] -0.071 | [2] -0.273 | [3] 0.004 | [4] 0.13 | [5] -0.248 | [6] 0.105 | [7] 0.032 | [8] -0.113 | [9] -0.32 | [10] 0.03 | [11] -0.067 | [12] -0.01

NDFIP1 (UniProt Q9BT67)
inactive: [1] 0.211 | [13] -0.2 | [2] 0.102 | [14] 0.056 | [15] 0.224 | [3] 0.152 | [16] 0.108 | [4] 0.175 | [17] -0.062 | [5] -0.274 | [6] -0.028 | [18] -0.088 | [7] 0.056 | [19] 0.124 | [8] 0.015 | [9] 0.286 | [10] -0.187 | [11] -0.001 | [12] -0.115

MT-ND2 (UniProt P03891)
inactive: [20] -0.021 | [13] -0.113 | [14] -0.007 | [15] 0.106 | [3] 0.195 | [16] 0.04 | [4] -0.13 | [17] 0.033 | [5] -0.183 | [18] -0.321 | [7] -0.044 | [19] 0 | [8] -0.008 | [10] -0.295 | [12] 0.085

MTFR1L (UniProt Q9H019)
Chain of UniProt Q9H019 (Q9H019 whole entry, looked up): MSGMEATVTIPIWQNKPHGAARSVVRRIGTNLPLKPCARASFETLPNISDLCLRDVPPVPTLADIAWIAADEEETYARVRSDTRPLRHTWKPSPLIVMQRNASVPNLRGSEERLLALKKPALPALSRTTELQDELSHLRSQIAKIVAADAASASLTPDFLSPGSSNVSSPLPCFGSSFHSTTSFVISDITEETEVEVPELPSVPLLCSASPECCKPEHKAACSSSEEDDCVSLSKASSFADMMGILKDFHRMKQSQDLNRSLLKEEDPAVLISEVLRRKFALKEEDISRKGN
active: [20] -0.586
inactive: [13] 0.036 | [2] 0.023 | [14] -0.145 | [15] -0.186 | [3] 0.08 | [16] -0.019 | [4] 0.013 | [17] -0.296 | [5] 0.052 | [6] -0.037 | [18] -0.106 | [7] 0.052 | [19] -0.024 | [8] -0.085 | [10] -0.054 | [12] -0.14

NA, A0A1W2PSA9
inactive: [15] 0.08 | [4] 0.279 | [17] 0.057 | [5] -0.046 | [18] 0.168 | [7] -0.17 | [10] -0.107

MOB2 isoform 3 (UniProt Q70IA6)
Chain of UniProt Q70IA6 (Q70IA6 whole entry, looked up): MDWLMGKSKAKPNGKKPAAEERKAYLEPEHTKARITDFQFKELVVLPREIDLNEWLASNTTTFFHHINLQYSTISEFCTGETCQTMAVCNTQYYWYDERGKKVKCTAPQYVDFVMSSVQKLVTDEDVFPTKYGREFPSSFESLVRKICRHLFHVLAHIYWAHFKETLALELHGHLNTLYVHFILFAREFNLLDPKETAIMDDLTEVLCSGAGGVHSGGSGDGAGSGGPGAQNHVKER
inactive: [20] -0.231 | [13] 0.207 | [2] -0.193 | [14] -0.036 | [15] -0.029 | [16] -0.004 | [17] -0.103 | [18] -0.017 | [7] -0.073 | [19] -0.123

NKTR (UniProt P30414)
active: [19] 0.939
inactive: [20] -0.152 | [14] -0.102 | [16] 0.39

NRGN (UniProt Q92686)
Chain of UniProt Q92686 (Q92686 whole entry, looked up): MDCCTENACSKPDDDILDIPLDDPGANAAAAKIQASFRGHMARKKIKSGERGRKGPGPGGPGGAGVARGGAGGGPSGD
inactive: [20] 0.052 | [13] -0.088 | [2] 0.162 | [14] 0.021 | [15] 0.14 | [16] 0.127 | [17] -0.547 | [19] 0.01

NA, A0A2R8Y3M9
inactive: [20] -0.134 | [13] 0.014 | [15] -0.015 | [16] 0.117 | [4] 0.376 | [17] 0.005 | [5] 0.171 | [6] 0.191 | [18] 0.214 | [10] -0.04

MYSM1 (UniProt Q5VVJ2)
inactive: [1] -0.17 | [16] 0.157 | [6] -0.294 | [9] 0.003 | [11] 0.13

PAFAH2 (UniProt Q99487)
inactive: [20] -0.058 | [14] -0.328 | [3] 0.005 | [16] 0.082 | [4] -0.059 | [5] 0.023 | [6] -0.074 | [18] -0.112 | [7] -0.196 | [19] -0.179 | [8] -0.093 | [10] -0.133 | [12] -0.067

NECTIN2 isoform 2 (UniProt Q92692)
inactive: [1] 0.175 | [13] 0.106 | [2] -0.132 | [14] 0.05 | [15] -0.104 | [3] -0.063 | [16] -0.151 | [4] -0.146 | [17] 0.318 | [5] 0.188 | [6] 0.288 | [19] 0.062 | [8] 0.11 | [9] -0.039 | [10] 0.158 | [11] 0.077 | [12] 0.049

NDUFA7 (UniProt M0R0N0)
inactive: [14] -0.017 | [3] -0.092 | [16] 0.081 | [6] 0.201 | [19] -0.195 | [8] 0.076 | [12] 0.093

MPHOSPH8 isoform 2 (UniProt Q99549)
Chain of UniProt Q99549 (Q99549 whole entry, looked up): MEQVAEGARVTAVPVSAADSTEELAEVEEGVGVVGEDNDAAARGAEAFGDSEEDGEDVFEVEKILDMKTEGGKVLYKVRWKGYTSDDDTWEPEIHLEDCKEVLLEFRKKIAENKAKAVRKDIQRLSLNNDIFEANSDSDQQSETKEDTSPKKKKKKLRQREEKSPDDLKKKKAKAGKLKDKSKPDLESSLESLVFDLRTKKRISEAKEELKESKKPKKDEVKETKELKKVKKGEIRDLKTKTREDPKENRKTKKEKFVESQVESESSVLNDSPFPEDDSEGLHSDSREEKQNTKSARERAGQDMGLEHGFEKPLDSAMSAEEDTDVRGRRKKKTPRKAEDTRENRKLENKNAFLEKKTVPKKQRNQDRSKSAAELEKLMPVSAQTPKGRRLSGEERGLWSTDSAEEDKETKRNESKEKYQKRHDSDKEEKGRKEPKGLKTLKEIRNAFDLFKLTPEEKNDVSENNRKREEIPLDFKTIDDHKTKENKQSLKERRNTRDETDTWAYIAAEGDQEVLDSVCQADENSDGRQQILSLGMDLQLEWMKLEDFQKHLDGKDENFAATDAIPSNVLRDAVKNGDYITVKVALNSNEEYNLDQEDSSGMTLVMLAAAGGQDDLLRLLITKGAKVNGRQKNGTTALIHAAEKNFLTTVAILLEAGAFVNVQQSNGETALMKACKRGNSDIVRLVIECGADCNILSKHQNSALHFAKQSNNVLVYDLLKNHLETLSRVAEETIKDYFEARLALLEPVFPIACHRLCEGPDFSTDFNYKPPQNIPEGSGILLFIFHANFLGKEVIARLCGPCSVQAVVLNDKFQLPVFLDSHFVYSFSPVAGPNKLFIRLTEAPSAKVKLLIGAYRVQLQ
inactive: [20] 0.012 | [2] 0.16 | [3] -0.093 | [4] 0.058 | [5] 0.088 | [6] 0.018 | [18] 0.005 | [7] 0 | [8] 0.015 | [10] -0.064 | [12] 0.013

MLH1 (UniProt P40692)
inactive: [20] -0.385 | [2] 0.11 | [15] 0.073 | [16] 0.264 | [4] 0.268 | [17] 0.112 | [5] -0.103 | [18] -0.235 | [7] 0.158 | [10] -0.168

NEU3 isoform 2 (UniProt Q9UQ49)
Chain of UniProt Q9UQ49 (Q9UQ49 whole entry, looked up): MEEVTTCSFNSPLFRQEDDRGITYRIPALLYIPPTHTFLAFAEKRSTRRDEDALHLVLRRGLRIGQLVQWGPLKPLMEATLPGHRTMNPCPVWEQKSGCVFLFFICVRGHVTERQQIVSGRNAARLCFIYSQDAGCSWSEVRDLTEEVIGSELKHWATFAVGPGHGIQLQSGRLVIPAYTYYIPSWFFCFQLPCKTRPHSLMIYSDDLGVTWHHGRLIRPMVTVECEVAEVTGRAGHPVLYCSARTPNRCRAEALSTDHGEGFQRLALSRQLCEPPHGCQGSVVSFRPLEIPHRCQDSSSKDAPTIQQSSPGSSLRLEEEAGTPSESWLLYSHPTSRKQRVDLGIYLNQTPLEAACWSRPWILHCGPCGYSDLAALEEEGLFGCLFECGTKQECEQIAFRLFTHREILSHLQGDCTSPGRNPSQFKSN
inactive: [20] -0.158 | [14] -0.074 | [6] 0.004 | [19] 0.091

NA isoform 3 (UniProt Q4G0T1)
inactive: [20] -0.051 | [13] 0.026 | [14] 0.004 | [3] -0.019 | [16] 0.008 | [4] -0.008 | [5] -0.011 | [6] 0.035 | [18] 0.039 | [7] 0.04 | [19] 0.007 | [8] 0.034 | [10] -0.053 | [12] -0.001

NOLC1 isoform 3 (UniProt Q14978)
Chain of UniProt Q14978 (Q14978 whole entry, looked up): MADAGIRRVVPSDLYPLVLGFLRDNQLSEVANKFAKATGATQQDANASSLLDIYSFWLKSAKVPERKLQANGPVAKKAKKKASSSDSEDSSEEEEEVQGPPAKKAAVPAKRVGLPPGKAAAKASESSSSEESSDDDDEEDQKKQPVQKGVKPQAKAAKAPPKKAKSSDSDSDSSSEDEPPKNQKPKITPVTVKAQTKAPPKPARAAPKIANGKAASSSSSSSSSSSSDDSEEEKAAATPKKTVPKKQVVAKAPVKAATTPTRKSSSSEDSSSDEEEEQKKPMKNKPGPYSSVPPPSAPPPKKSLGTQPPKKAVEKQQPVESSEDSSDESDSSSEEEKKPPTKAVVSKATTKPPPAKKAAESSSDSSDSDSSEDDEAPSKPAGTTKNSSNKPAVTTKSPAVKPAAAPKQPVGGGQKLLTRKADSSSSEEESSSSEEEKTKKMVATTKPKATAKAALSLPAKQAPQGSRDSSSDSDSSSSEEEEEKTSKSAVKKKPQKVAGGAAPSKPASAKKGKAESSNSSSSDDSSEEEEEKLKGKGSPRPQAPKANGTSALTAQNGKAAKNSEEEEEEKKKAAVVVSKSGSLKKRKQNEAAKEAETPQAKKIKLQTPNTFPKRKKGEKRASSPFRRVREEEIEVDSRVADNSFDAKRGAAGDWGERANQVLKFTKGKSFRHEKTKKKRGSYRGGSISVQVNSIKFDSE
inactive: [14] -0.275 | [18] 0.083 | [19] 0.018

NCK1 (UniProt P16333)
active: [6] -0.521
inactive: [20] -0.306 | [13] 0.109 | [2] -0.053 | [14] -0.312 | [3] 0.044 | [16] 0.223 | [4] 0.027 | [5] -0.198 | [18] -0.005 | [7] 0.126 | [19] -0.071 | [8] -0.125 | [10] 0.158 | [12] -0.122

MORC2 (UniProt Q9Y6X9)
active: [20] -0.8
inactive: [2] 0.118 | [14] -0.347 | [16] 0.106 | [19] 0.124

NELFCD (UniProt Q8IXH7)
Chain of UniProt Q8IXH7 (Q8IXH7 whole entry, looked up): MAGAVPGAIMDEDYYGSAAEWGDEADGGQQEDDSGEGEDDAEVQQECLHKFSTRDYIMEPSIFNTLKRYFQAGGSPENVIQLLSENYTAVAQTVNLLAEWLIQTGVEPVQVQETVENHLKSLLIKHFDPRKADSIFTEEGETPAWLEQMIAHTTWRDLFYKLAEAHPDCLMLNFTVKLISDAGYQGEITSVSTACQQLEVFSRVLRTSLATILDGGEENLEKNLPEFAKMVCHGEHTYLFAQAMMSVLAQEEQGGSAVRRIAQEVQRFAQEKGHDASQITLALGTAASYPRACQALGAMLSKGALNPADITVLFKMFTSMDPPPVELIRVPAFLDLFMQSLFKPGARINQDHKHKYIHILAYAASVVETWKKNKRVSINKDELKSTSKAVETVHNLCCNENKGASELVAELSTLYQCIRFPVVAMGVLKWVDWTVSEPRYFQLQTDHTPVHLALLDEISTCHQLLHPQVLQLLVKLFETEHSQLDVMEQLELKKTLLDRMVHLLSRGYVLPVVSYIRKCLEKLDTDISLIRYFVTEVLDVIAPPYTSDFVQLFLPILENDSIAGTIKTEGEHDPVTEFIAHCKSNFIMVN
active: [20] -0.562
inactive: [13] 0.244 | [2] -0.052 | [14] -0.044 | [15] -0.113 | [3] 0.298 | [16] 0.015 | [4] -0.05 | [17] 0.226 | [5] -0.114 | [18] -0.378 | [19] 0.024 | [8] -0.228 | [10] -0.002 | [12] -0.085

NUMBL (UniProt Q9Y6R0)
inactive: [20] 0.019 | [13] 0.073 | [2] -0.01 | [14] 0.023 | [15] 0.007 | [3] -0.023 | [16] -0.051 | [4] 0.041 | [17] -0.259 | [5] -0.088 | [18] 0.07 | [19] 0.144 | [8] -0.101 | [10] -0.015 | [12] 0.098
active: [6] -0.412

MXRA7 isoform 3 (UniProt P84157)
inactive: [20] -0.01

OAF (UniProt Q86UD1)
Chain of UniProt Q86UD1 (Q86UD1 whole entry, looked up): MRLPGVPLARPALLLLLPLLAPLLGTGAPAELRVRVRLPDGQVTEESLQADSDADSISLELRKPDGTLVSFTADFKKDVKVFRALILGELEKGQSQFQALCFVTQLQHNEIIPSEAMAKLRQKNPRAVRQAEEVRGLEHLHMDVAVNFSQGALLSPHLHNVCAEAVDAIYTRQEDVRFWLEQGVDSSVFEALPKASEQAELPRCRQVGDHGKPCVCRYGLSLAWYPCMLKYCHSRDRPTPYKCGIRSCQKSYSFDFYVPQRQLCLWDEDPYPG
inactive: [14] -0.087 | [6] 0.139 | [19] 0.043

OSBPL2 (UniProt Q9H1P3)
inactive: [20] 0.025 | [18] -0.197

MRM2 (UniProt Q9UI43)
Chain of UniProt Q9UI43 (Q9UI43 whole entry, looked up): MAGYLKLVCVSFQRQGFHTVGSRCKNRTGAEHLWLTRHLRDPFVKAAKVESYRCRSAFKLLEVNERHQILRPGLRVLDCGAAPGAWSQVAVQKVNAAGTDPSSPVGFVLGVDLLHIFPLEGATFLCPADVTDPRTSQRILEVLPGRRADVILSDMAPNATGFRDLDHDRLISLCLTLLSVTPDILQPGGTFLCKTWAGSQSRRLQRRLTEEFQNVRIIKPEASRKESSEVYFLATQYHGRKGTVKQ
inactive: [20] -0.083 | [13] 0.008 | [14] 0.065 | [3] -0.122 | [4] -0.042 | [5] 0.173 | [18] -0.364 | [7] -0.07 | [19] 0.033 | [8] -0.24 | [10] 0.004 | [12] 0.101

NCOA5 (UniProt Q9HCD5)
Chain of UniProt Q9HCD5 (Q9HCD5 whole entry, looked up): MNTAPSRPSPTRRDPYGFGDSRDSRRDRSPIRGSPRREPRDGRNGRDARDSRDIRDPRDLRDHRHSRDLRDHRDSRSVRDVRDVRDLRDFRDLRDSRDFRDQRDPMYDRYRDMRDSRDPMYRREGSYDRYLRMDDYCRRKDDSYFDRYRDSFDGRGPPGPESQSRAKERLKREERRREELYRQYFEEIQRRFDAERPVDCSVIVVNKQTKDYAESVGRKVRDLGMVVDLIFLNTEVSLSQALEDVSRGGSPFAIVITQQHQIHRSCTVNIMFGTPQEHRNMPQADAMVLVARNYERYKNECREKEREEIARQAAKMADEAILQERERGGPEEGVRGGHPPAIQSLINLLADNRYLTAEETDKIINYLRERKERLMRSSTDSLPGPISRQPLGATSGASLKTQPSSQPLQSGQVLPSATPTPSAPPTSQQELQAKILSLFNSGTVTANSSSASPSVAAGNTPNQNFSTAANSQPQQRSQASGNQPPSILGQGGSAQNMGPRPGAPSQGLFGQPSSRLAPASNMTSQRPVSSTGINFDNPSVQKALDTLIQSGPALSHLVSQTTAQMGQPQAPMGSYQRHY
inactive: [20] 0.072 | [13] -0.019 | [14] 0.026 | [15] 0.038 | [4] 0.187 | [17] 0.036 | [5] 0.002 | [6] 0.188 | [19] -0.081 | [10] -0.04
